# Records with an inconclusive call do not appear. Unmarked numbers belong to inactive results. Calls of active or inactive are those of the source. Calls come from the whole dose curve.
# Target: Cytochrome P450 1A2 (Homo sapiens) (UniProt P05177)
# Assay: p450-cyp1a2 (AID 410);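 for activity change, negative = inhibition: -100% = full effect of reference inhibitor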
# Conditions: recombinant CYP1A2, luciferin-ME demethylation, luminescence; series mostly up to 57 µM; activity change, negative = inhibition: at the top concentration
# Method in brief: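 Human CYP1A2 (20nM) demethylated Luciferin-ME at its Km (100uM) in 100mM KPO4. After 10 min compound preincubation, NADPH regeneration ran the reaction 60 min at room temperature. Luciferin was read by luminescence, normalized to 57 uM furafylline.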
# Potency is the fitted concentration of half-maximal effect.
# Chain of Cytochrome P450 1A2 (Homo sapiens) (P05177 whole entry, looked up): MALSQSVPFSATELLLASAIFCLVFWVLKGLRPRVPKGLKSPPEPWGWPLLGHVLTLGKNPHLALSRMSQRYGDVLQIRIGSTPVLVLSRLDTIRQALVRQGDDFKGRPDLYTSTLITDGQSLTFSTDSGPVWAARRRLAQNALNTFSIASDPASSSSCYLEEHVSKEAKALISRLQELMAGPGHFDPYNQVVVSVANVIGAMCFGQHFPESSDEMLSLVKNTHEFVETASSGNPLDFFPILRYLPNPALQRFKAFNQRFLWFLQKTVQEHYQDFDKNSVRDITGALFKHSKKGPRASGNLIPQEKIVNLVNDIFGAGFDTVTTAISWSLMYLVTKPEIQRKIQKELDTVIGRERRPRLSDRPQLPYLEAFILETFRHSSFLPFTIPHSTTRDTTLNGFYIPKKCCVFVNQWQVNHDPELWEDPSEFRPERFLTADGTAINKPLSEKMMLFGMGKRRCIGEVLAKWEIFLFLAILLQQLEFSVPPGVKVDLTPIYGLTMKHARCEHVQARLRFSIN
SMILES,Potency,"activity change, negative = inhibition [%]"
CC(Cc1ccccc1)C(=O)NCc1ccccn1 (centres undefined),15.8 µM (active),–
COC(=O)[C@@]1(Cc2ccc(F)cc2)[C@H]2c3cc(C(=O)N4CCCC4)n(CCO)c3C[C@H]2CN1C(=O)c1ccccc1,25.1 µM (active),–
COC(=O)[C@@]1(Cc2ccc(F)cc2)[C@H]2c3cc(C(=O)N(C)C)n(Cc4cc(F)c(F)c(F)c4)c3C[C@H]2CN1C(=O)c1ccccc1,–,32.2
CCc1c2c(nc3cccc(OC)c13)OC(CC)C2 (centres undefined),2 µM (active),–
COC(=O)[C@@]1(Cc2ccc(F)cc2)[C@H]2c3cc(C(=O)N4CCCC4)n(Cc4cccc5ccccc45)c3C[C@H]2CN1C(=O)c1ccccc1,15.8 µM (active),–
COC(=O)c1ccc(C#CC(NP(=O)(c2ccccc2)c2ccccc2)c2ccccc2)cc1 (centres undefined),20 µM (active),–
CCCC1(C(=O)OC)C=C2C(=C(C)C(=O)C2C)CN1 (centres undefined),–,-20.6
COC(=O)[C@@]1(Cc2ccccc2)[C@H]2c3cc(C(=O)N(C)C)n(CCN4CNCC4=O)c3C[C@H]2CN1C(=O)c1ccccc1,5.01 µM (active),–
CC1(C)S[C@@H]2[C@@H](NC(=O)[C@@H](N)c3ccccc3)C(=O)N2[C@H]1C(=O)O,–,44.4
COC(=O)[C@@]1(Cc2ccccc2)[C@H]2c3cc(C(=O)N4CCCC4)n(Cc4ccc(OC)c(OC)c4)c3C[C@H]2CN1C(=O)c1ccccc1,–,-22.9
C[C@@]1(C(NC(=O)c2ccccc2)c2ccc(-c3ccccc3)cc2)C[C@H]1C1CCCCC1 (some centres undefined),–,7.9
CCCC[C@@H]1C[C@H]1C(NC(=O)c1ccc(-c2ccccc2)cc1)c1ccc(-c2ccccc2)cc1 (some centres undefined),–,0.1
COC(=O)C1(Cc2ccccc2)C=C2C(=C(C)C(=O)C2C)CN1 (centres undefined),10 µM (active),–
C[C@@]1(C(NC(=O)c2ccc(-c3ccccc3)cc2)c2ccc(Cl)cc2)C[C@H]1C1CCCCC1 (some centres undefined),–,-17.1
CCC[C@@H]1C[C@@]1(CCC)C(NC(=O)c1ccc(-c2ccccc2)cc1)c1cccc(Cl)c1 (some centres undefined),–,-2.6
CC1=C(C(=O)OCc2ccccc2)C(c2ccccc2)NC(=O)N1CCCCCC(=O)O (centres undefined),20 µM (active),–
COC(=O)[C@@]1(Cc2ccc(F)cc2)[C@H]2c3cc(C(=O)N(C)C)n(C)c3C[C@H]2CN1C(=O)c1ccccc1,31.6 µM (active),–
C[C@@H](C(=O)Nc1ccc2ccccc2c1)[C@@H]1C[C@@]1(C)[C@@H](NC(=O)Oc1ccc(F)cc1)c1ccccc1,–,-19.8
COC(=O)[C@@]1(Cc2ccc(F)cc2)[C@H]2c3cc(C(=O)N4CCCC4)n(Cc4ccc(OC(F)(F)F)cc4)c3C[C@H]2CN1C(=O)c1ccccc1,–,-20.5
COCCn1c(C(=O)N2CCCC2)cc2c1C[C@H]1CN(C(=O)c3ccccc3)[C@@](Cc3ccc(F)cc3)(C(=O)OC)[C@@H]21,31.6 µM (active),–

SMILES,Potency,"activity change, negative = inhibition [%]"
C[C@@H](C(=O)Nc1ccc2ccccc2c1)[C@@H]1C[C@@]1(C)[C@@H](NS(=O)(=O)c1ccc(-c2ccccc2)cc1)c1ccccc1,12.6 µM (active),–
CCC#CCOCC(=S)Nc1ccccc1,15.8 µM (active),–
O=C(Nc1ccc2ccccc2c1)[C@@H]1C[C@H]1[C@@H](NP(=O)(c1ccccc1)c1ccccc1)c1ccccc1,20 µM (active),–
C[C@@H](C(=O)Nc1ccc2ccccc2c1)[C@H]1C[C@]1(C)[C@H](NC(=O)OCc1ccccc1)c1ccccc1,3.98 µM (active),–
C[C@@H](C(=O)Nc1ccc2ccccc2c1)[C@@H]1C[C@@]1(C)[C@@H](NC(=O)c1ccncc1Cl)c1ccccc1,25.1 µM (active),–
COC(=O)[C@@]1(Cc2ccc(OC)cc2)[C@H]2c3cc(C(=O)N4CCCC4)n(CCc4c[nH]c5ccc(OC)cc45)c3C[C@H]2CN1C(=O)c1ccccc1,10 µM (active),–
COC(=O)[C@@]1(Cc2ccc(F)cc2)[C@H]2c3cc(C(=O)N4CCCC4)n(Cc4ccccc4)c3C[C@H]2CN1C(=O)c1ccccc1,20 µM (active),–
CCC#CCOCC(=O)Nc1ccccc1,25.1 µM (active),–
COC(=O)[C@@]1(Cc2ccc(F)cc2)[C@H]2c3cc(C(=O)N(C)C)n(Cc4cccc5ccccc45)c3C[C@H]2CN1C(=O)c1ccccc1,6.31 µM (active),–
COC(=O)[C@@]1(Cc2ccc(OC)cc2)[C@H]2c3cc(C(=O)N4CCCC4)n(Cc4c(CO)[nH]cc(C)c4=O)c3C[C@H]2CN1C(=O)c1ccccc1,25.1 µM (active),–
CCCc1cc2c(n1Cc1cc(F)cc(F)c1)C(C)C1CN(C(=O)c3ccccc3)C(C)(C(=O)OC)C21 (centres undefined),–,-19.9
CC(=O)N1CC2(CC2)CC1c1ccccc1 (centres undefined),–,14.3
COC(=O)[C@@]1(Cc2ccc(F)cc2)[C@H]2c3cc(C(=O)N(C)C)n(CCc4c[nH]c5ccc(OC)cc45)c3C[C@H]2CN1C(=O)c1ccccc1,12.6 µM (active),–
COC(=O)[C@@H]1C[C@H]1[C@@H](NC(=O)Oc1ccc(F)cc1)c1ccccc1,3.16 µM (active),–
CCCC/C=C/C(NC(=O)c1ccc(-c2ccccc2)cc1)c1ccccc1 (centres undefined),15.8 µM (active),–
C[C@@H](C(=O)O)[C@@H]1C[C@@]1(C)[C@@H](NC(=O)OCc1ccccc1)c1ccccc1,–,-23.4
COC(=O)[C@@]1(Cc2ccc(F)cc2)[C@H]2c3cc(C(=O)N4CCCC4)n(CCF)c3C[C@H]2CN1C(=O)c1ccccc1,15.8 µM (active),–
O=C(N[C@@H](c1ccccc1)[C@@H]1C[C@H]1C(=O)O)OCc1ccccc1,20 µM (active),–
COC(=O)[C@@H]1C[C@H]1[C@@H](NC(=O)OCc1ccccc1)c1ccccc1,0.2 µM (active),–

# Reference: PubChem BioAssay (NCATS)
